How the values were obtained:
[1] = molecular target: Dual specificity protein kinase CLK3 (Homo sapiens) (UniProt P49761); details: at 1 µM;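 also: each value is the mean inhibition of CLK3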
[2] = molecular target: Dual specificity tyrosine-phosphorylation-regulated kinase 1A (Homo sapiens) (UniProt Q13627); details: at 0.1 µM
[3] = molecular target: Dual specificity tyrosine-phosphorylation-regulated kinase 1A (Homo sapiens) (UniProt Q13627); details: at 1 µM
[4] = molecular target: Dual specificity tyrosine-phosphorylation-regulated kinase 1B (Homo sapiens) (UniProt Q9Y463); details: at 0.1 µM
[5] = molecular target: Dual specificity tyrosine-phosphorylation-regulated kinase 1B (Homo sapiens) (UniProt Q9Y463); details: at 1 µM
[6] = molecular target: T1, Dual specificity tyrosine-phosphorylation-regulated kinase 2 (Homo sapiens) (UniProt Q92630); details: at 0.1 µM
T1 sequence (whole entry): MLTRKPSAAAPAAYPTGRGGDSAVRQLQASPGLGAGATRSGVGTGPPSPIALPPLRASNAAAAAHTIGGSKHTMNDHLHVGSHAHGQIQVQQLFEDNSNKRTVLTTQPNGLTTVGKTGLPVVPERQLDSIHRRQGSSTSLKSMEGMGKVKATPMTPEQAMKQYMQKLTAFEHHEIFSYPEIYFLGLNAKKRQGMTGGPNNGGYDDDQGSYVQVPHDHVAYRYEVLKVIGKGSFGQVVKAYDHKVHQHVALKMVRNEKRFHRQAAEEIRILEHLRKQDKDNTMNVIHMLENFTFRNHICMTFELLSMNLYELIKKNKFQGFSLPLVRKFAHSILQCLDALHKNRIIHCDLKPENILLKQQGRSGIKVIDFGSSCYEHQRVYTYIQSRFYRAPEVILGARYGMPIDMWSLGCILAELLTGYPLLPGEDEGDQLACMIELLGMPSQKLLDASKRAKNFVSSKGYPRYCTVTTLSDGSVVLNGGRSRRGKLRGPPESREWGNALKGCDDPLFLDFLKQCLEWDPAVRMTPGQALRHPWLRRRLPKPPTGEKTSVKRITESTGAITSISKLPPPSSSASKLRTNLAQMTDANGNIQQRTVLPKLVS

[7] = molecular target: T1, Dual specificity tyrosine-phosphorylation-regulated kinase 2 (Homo sapiens); details: at 1 µM
[8] = molecular target: Glycogen synthase kinase-3 alpha (Homo sapiens) (UniProt P49840); details: at 0.1 µM
[9] = molecular target: Glycogen synthase kinase-3 alpha (Homo sapiens) (UniProt P49840); details: at 1 µM
[10] = molecular target: Glycogen synthase kinase-3 beta (Homo sapiens) (UniProt P49841); details: at 0.1 µM
[11] = molecular target: Glycogen synthase kinase-3 beta (Homo sapiens) (UniProt P49841); details: at 1 µM
[12] = molecular target: Homeodomain-interacting protein kinase 1 (Homo sapiens) (UniProt Q86Z02); details: at 0.1 µM
[13] = molecular target: Homeodomain-interacting protein kinase 1 (Homo sapiens) (UniProt Q86Z02); details: at 1 µM
[14] = molecular target: T2, Homeodomain-interacting protein kinase 4 (Homo sapiens) (UniProt Q8NE63); details: at 0.1 µM
T2 sequence (whole entry): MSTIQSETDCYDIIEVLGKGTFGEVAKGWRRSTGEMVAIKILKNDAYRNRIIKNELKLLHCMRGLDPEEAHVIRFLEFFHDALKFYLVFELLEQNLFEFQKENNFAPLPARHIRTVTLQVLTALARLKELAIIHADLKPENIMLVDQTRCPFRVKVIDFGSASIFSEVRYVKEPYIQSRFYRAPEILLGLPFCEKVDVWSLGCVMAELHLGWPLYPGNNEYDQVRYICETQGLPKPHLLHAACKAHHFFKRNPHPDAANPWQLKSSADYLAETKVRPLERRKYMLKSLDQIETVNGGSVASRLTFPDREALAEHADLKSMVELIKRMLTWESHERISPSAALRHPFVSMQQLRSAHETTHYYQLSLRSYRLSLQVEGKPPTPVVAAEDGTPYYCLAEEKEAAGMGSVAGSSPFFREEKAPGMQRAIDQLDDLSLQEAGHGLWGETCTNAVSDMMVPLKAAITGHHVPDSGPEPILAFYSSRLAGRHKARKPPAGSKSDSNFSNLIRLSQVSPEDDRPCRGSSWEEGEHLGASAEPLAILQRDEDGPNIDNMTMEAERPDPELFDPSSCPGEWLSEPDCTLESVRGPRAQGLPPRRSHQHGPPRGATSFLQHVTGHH

[15] = molecular target: T2, Homeodomain-interacting protein kinase 4 (Homo sapiens); details: at 1 µM
[16] = molecular target: Mitogen-activated protein kinase 9 (Homo sapiens) (UniProt P45984); details: at 0.1 µM
[17] = molecular target: Mitogen-activated protein kinase 9 (Homo sapiens) (UniProt P45984); details: at 1 µM
[18] = molecular target: Mitogen-activated protein kinase 1 (Homo sapiens) (UniProt P28482); details: at 0.1 µM
[19] = molecular target: Mitogen-activated protein kinase 1 (Homo sapiens) (UniProt P28482); details: at 1 µM
[20] = molecular target: Mitogen-activated protein kinase 3 (Homo sapiens) (UniProt P27361); details: at 0.1 µM;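 also: each value is a mean inhibition figure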
Sequence of Mitogen-activated protein kinase 3 (Homo sapiens) (P27361 whole entry): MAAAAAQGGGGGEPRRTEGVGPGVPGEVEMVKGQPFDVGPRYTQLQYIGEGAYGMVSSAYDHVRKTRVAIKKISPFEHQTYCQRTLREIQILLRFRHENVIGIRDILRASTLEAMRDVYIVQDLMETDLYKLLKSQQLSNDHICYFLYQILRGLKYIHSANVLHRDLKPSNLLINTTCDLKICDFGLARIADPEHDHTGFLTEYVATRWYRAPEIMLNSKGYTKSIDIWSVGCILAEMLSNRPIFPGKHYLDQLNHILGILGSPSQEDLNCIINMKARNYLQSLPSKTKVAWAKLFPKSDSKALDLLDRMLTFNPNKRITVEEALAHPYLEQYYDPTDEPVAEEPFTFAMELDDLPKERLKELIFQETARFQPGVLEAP

Sequence of Mitogen-activated protein kinase 9 (Homo sapiens) (P45984 whole entry, looked up): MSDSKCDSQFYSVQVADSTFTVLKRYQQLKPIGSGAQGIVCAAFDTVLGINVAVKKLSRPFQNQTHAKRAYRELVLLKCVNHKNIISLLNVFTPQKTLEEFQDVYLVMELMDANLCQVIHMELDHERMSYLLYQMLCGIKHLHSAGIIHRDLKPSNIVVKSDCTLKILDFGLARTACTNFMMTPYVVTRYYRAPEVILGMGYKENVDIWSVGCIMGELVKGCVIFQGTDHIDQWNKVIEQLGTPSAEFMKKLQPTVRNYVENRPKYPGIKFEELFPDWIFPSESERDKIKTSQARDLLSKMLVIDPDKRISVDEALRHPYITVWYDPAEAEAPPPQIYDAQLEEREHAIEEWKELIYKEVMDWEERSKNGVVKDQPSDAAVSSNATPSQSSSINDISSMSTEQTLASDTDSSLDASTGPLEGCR
Sequence of Glycogen synthase kinase-3 alpha (Homo sapiens) (P49840 2-483 limits assumed): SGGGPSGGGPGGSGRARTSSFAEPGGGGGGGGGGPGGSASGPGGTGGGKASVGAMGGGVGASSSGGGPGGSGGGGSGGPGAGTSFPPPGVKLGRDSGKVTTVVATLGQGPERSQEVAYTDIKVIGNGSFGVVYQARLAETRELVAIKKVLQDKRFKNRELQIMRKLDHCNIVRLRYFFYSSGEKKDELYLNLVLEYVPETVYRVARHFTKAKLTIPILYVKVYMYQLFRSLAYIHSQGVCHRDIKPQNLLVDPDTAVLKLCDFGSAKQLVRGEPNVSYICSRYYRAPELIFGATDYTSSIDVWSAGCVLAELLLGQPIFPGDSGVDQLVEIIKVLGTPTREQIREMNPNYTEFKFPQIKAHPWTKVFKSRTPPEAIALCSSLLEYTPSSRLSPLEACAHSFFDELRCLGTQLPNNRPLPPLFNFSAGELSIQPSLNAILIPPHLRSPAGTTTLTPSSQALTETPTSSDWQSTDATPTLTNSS
Sequence of Glycogen synthase kinase-3 beta (Homo sapiens) (P49841 whole entry, looked up): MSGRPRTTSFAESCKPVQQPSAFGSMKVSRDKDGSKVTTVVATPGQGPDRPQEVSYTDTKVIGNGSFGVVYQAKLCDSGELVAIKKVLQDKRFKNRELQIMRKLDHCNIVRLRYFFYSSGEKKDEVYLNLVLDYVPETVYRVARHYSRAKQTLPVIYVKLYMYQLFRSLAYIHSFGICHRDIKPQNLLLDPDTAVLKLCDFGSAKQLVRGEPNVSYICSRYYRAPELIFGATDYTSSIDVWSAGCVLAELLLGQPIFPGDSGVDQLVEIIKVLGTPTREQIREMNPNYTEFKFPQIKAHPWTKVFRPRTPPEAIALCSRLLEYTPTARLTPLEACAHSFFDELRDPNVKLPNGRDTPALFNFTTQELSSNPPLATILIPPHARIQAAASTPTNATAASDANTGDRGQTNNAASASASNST
Sequence of Dual specificity tyrosine-phosphorylation-regulated kinase 1B (Homo sapiens) (Q9Y463 whole entry, looked up): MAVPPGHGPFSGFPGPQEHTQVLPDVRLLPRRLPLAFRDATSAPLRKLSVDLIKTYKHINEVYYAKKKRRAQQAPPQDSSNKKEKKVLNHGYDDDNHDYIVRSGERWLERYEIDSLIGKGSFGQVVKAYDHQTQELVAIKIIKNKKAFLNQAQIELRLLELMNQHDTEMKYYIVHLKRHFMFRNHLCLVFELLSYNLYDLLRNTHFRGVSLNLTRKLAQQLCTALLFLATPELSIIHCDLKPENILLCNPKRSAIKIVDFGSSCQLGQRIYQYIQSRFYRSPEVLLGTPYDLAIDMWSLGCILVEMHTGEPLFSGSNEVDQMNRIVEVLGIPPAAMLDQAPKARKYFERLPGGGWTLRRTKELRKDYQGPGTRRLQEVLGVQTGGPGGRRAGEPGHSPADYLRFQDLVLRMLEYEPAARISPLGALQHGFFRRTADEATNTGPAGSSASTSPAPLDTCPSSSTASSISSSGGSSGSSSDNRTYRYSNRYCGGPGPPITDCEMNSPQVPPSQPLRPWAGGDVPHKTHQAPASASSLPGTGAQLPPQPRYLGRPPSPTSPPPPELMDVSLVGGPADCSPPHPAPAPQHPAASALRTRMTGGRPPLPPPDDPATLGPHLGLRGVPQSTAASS
Sequence of Dual specificity protein kinase CLK3 (Homo sapiens) (P49761 whole entry, looked up): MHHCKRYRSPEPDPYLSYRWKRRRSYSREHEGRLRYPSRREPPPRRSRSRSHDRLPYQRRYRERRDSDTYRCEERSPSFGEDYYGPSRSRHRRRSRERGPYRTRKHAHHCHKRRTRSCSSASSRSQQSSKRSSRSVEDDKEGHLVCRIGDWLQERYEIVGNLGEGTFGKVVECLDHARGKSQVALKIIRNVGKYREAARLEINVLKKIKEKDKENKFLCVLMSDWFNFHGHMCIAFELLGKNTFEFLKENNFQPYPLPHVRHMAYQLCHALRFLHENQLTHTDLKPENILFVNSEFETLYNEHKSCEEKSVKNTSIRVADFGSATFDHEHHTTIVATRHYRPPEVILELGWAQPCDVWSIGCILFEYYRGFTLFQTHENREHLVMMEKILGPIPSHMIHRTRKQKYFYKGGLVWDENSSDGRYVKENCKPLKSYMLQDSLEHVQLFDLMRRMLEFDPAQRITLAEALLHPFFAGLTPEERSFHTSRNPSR
Sequence of Mitogen-activated protein kinase 1 (Homo sapiens) (P28482 whole entry): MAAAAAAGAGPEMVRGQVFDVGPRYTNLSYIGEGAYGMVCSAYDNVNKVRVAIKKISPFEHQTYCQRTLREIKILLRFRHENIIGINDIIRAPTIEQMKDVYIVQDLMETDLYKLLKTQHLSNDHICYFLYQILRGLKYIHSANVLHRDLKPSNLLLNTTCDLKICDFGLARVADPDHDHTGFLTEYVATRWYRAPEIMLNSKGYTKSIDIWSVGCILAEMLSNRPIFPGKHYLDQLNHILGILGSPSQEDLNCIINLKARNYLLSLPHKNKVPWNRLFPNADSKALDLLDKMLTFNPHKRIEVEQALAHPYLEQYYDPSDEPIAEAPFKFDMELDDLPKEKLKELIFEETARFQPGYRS
Sequence of Homeodomain-interacting protein kinase 1 (Homo sapiens) (Q86Z02 whole entry, looked up): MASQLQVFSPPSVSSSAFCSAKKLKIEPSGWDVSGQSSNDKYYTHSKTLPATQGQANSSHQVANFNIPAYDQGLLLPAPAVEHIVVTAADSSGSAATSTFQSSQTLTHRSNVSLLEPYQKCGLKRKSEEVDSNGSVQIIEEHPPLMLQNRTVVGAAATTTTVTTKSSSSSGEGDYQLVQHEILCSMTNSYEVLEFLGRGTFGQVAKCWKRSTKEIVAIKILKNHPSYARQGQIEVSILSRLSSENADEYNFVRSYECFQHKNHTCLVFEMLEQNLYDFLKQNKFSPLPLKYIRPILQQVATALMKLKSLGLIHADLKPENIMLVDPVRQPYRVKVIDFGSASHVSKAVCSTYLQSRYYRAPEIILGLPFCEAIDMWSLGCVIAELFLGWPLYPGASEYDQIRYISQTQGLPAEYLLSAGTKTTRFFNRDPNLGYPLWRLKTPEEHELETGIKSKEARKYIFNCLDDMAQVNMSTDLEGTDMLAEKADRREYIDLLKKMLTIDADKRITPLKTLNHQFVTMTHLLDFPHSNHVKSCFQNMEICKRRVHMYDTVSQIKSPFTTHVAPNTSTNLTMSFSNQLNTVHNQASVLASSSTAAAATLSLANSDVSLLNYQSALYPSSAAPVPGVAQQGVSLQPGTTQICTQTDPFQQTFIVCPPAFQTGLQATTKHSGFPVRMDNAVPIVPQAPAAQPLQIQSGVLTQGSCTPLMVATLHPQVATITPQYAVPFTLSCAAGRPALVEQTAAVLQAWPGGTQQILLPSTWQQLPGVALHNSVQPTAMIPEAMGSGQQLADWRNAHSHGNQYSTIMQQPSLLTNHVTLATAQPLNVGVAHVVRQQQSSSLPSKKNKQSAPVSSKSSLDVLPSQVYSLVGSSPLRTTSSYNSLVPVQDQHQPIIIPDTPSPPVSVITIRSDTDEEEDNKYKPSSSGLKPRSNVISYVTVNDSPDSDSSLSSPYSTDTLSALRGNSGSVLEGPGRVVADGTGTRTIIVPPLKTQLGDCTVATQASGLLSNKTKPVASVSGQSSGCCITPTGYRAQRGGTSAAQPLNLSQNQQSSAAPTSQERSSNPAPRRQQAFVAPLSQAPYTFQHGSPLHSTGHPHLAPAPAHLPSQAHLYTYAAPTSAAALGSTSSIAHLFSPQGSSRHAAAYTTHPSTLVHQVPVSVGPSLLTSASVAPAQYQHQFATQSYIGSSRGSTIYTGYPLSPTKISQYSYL

| Compound | inhibition [1] [%] | inhibition [2] [%] | inhibition [3] [%] | inhibition [4] [%] | inhibition [5] [%] | inhibition [6] [%] | inhibition [7] [%] | inhibition [8] [%] | inhibition [9] [%] | inhibition [10] [%] | inhibition [11] [%] | inhibition [12] [%] | inhibition [13] [%] | inhibition [14] [%] | inhibition [15] [%] | inhibition [16] [%] | inhibition [17] [%] | inhibition [18] [%] | inhibition [19] [%] | inhibition [20] [%] |
| --- | --- | --- | --- | --- | --- | --- | --- | --- | --- | --- | --- | --- | --- | --- | --- | --- | --- | --- | --- | --- |
| c1ccc(Nc2ncc(-c3ccccc3)o2)cc1 | 1.62 | 3.02 | 2.66 | -0.02 | 1.13 | 4.52 | 5.66 | 4.96 | 15.8 | 5.53 | 13.3 | -2.56 | 3.15 | 1.19 | 6.31 | 6.78 | 12.9 | 6.94 | 7.41 | 6.5 |
| COc1cccc(-n2ncc3c(N/N=C/c4ccc(C)cc4)ncnc32)c1 | 1.46 | 5.94 | 16.5 | 3.97 | 11.3 | 5.76 | 13.6 | 19.4 | 55.6 | 13.1 | 47 | 1.58 | 13.3 | 3.16 | 11.4 | 8.36 | 11.6 | 6.17 | 7.67 | 4.71 |
| CN(C)C(=O)O[C@H]1CN[C@H](C#Cc2cc3ncnc(Nc4ccc(OCc5cccc(F)c5)c(Cl)c4)c3s2)C1 | 1.86 | 1.54 | 3.38 | 0.21 | 0.78 | 2 | 2.24 | 1.64 | 5.51 | 1.31 | 4.1 | -0.07 | 0.31 | 0.17 | 1.29 | 2.26 | 6.8 | -0.55 | 2.89 | 1.44 |
| COc1cccc(-n2nc(C)c3c(N/N=C(\C)c4ccncc4)ncnc32)c1 | -2.35 | 1.02 | 11 | 1.32 | 8.31 | 0.5 | 4.22 | 4.39 | 11.6 | 3.08 | 9.41 | -1.66 | 2.66 | -1.56 | 2.79 | 1.92 | 2.01 | 2.86 | 1.42 | -1.05 |
| Cc1ccc2c(-c3ccnc(Nc4ccc5c(c4)OCCO5)n3)c(-c3ccc(C(F)(F)F)cc3)nn2n1 | 0.07 | 0.1 | 2 | -0.58 | 1.39 | -0.27 | -1.15 | 5.44 | 10.5 | 4.65 | 10.2 | -4.36 | 0.03 | -0.51 | -0.85 | -0.33 | 4.2 | 1.99 | 2.01 | 2.57 |
| C[C@@H](Oc1cc(-n2cnc3ccc(OCC4CCN(C)CC4)cc32)sc1C(N)=O)c1ccccc1C(F)(F)F | 3.73 | -2.42 | 2.47 | 0.26 | 2.2 | -2.57 | -2.94 | -0.56 | 2.65 | -0.31 | 2.74 | -3.51 | 9.66 | 4.86 | 32.3 | -0.81 | -1.11 | 0.24 | 0.02 | -1.53 |
| ON=C1CCc2cc(-c3nc(C4CCNCC4)[nH]c3-c3ccncc3)ccc21 | 0.22 | -0.17 | 1.12 | 0.17 | -0.11 | -0.01 | 1.2 | 1.4 | 5.93 | 0.85 | 4.56 | -5.24 | 0.65 | -1.3 | 2.78 | 2.05 | 3.06 | -1.76 | 1.85 | 1.87 |
| CN(C)C(=O)O[C@@H]1CN[C@@H](C#Cc2cc3ncnc(Nc4ccc(OCc5cccc(F)c5)c(Cl)c4)c3s2)C1 | 0.69 | 0.28 | 2.08 | 0.23 | 1.08 | -0.19 | -0.32 | 1.34 | 8.31 | 1.37 | 7.41 | -3.67 | -3.81 | -1.55 | 0.99 | 3.81 | 4.77 | -1.16 | 1.96 | 3.17 |
| OCc1ccc(-c2nc(-c3ccccn3)c(-c3ccc4c(c3)OCO4)[nH]2)cc1 | 2.95 | 1.82 | 4.86 | 0.33 | 0.97 | 2.62 | 3.63 | 2.15 | 4.5 | 2.21 | 3.44 | 0.23 | 4.92 | 1.72 | 0.79 | 2.15 | 5.14 | 5.49 | 3.7 | 3.56 |
| COc1cc2ncn(-c3cc(OCc4ccccc4S(C)(=O)=O)c(C#N)s3)c2cc1OC | 3.74 | 6.14 | 19.3 | 2.5 | 13.9 | 2.4 | 4.87 | 4.96 | 11.3 | 4.26 | 8.83 | 2.2 | 28 | 52.5 | 79 | 2.5 | 6.08 | 1.98 | 5.43 | 3.11 |
| O=C1Nc2ccc(-c3cccnc3)cc2C1=Cc1cc(Br)c(O)c(Br)c1 | 38.6 | 21.7 | 63.5 | 9 | 46.7 | 3.53 | 15.5 | 4.28 | 26.1 | 3.87 | 21.4 | 2.42 | 22.4 | 2.35 | 13.8 | 1.52 | 3.04 | 6.12 | 3.37 | 4.06 |
| COc1cc2ncnc(Nc3ccc4c(cnn4Cc4ccccc4)c3)c2cc1OC | 0.4 | 2.51 | 2.6 | -2.48 | 0.09 | 2.37 | 2.95 | 4.71 | 6.57 | 4.13 | 7.35 | -5.38 | -0.46 | -0.51 | 0.79 | 0.52 | 1.98 | 2.88 | 4.22 | 1.19 |
| O=C(Nc1ccc(Oc2ccc3[nH]c(NC(=O)c4ccco4)nc3c2)cc1)Nc1cc(C(F)(F)F)ccc1F | -2.83 | -3.75 | -1.33 | -3.67 | -1.57 | 0.62 | 0.74 | -1.87 | 2.71 | -2.51 | 1.83 | -4.45 | -2.14 | 13.6 | 66.3 | 0.08 | 2.67 | 0.81 | 0.8 | 1.59 |
| C[C@@H](Oc1cc(-n2cnc3ccc(OC[C@@H](O)CO)cc32)sc1C(N)=O)c1ccccc1Cl | 1.12 | 0.12 | 3.71 | 1.13 | 2.69 | -1.33 | 1.61 | 0.1 | 3.84 | 0.42 | 4.23 | -0.81 | 4.78 | 1.18 | 9.28 | -0.38 | -0.96 | -3.13 | -1.64 | -0.87 |

From ChEMBL document CHEMBL1961873, “Compounds: GSK PKIS; Assays: Nanosyn kinase panel” (2012)
